Only some compounds are listed: those with a hit (about 1.8% of all), similar ones and a draw of the others.
Fam108B inh – mouse Fam108B serine hydrolase inhibitors, primary screen, counter-screen for RBBP9 inhibitor project, biochemical, fluorescence polarization | inhibition, % at 9.51 µM | 300,000 compounds, 0.33% hits | recombinant Fam108B, FP-Rh probe fluorescence polarization;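 active = inhibition above the screen mean inhibition plus 3 SD, computed separately per campaign, cut at about 18% in these data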;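 note: inhibitors lower polarization as less probe binds the enzyme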
GSTO1 inh – inhibitors of recombinant GSTO1, primary screen, counter-screen for RBBP9 inhibitor project, biochemical, fluorescence polarization; Glutathione S-transferase omega-1 (Homo sapiens), P78417; activity-based probe fluorescence polarization; 300,000 compounds, 1.1% hits; inhibition, % at 5.96 µM;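 active = inhibition above the campaign mean inhibition plus 3 SD, cut at about 35% in these data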
LYPLA2 inh – LYPLA2 inhibitors, primary screen, counter-screen for PME1 inhibitor project, biochemical, fluorescence polarization, FP-Rh probe ABPP | Acyl-protein thioesterase 2 (Homo sapiens), O95372 | recombinant LYPLA2 | inhibition, % at 5.9 µM | 320,000 compounds, 0.38% hits | AID 2177, 2009;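 active = inhibition above the screen-wide mean plus 3 SD, limit set per campaign, cut at about 26% in these data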
PAD4 inh – human PAD4 inhibitors, primary screen, biochemical, fluorescence polarization, 1536-well format; Protein-arginine deiminase type-4 (Homo sapiens), Q9UM07; recombinant PAD4, RCA probe fluorescence polarization; inhibition, % at 6.36 µM; 330,000 compounds, 0.41% hits; AID 485272, 2010;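 active = percent inhibition above a cutoff equal to the mean of all tested compounds plus 3 SD, cut at about 15% in these data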
Target sequence (Q9UM07 whole entry, looked up): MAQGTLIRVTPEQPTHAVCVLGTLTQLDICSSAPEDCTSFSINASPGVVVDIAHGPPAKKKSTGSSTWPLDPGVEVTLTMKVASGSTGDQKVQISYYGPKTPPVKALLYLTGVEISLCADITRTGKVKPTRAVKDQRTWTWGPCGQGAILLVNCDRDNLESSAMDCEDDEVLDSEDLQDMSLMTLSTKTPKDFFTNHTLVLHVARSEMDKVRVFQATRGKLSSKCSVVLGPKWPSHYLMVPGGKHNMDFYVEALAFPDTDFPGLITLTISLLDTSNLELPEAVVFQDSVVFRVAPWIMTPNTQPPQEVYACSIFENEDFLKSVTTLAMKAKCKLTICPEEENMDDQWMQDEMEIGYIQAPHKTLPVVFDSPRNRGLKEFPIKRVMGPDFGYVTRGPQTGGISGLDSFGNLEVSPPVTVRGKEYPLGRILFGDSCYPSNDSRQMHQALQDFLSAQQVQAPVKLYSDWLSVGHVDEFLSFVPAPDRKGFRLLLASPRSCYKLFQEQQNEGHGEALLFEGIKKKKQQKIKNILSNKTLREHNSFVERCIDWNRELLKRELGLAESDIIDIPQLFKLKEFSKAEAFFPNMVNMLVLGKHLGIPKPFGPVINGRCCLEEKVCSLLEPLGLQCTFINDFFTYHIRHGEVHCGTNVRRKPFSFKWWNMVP
PME-1 primary – PME-1 inhibitors via competitive probe labeling, primary screen, biochemical, fluorescence polarization, FP-Rh probe, HTS. 320,000 compounds, 0.53% hits. recombinant PME-1. inhibition, % at 5.9 µM. Protein phosphatase methylesterase 1 (Homo sapiens), Q9Y570;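 active = inhibition above the campaign mean of all compounds plus 3 SD, cut at about 26% in these data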;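 note: competitive labeling of PME-1 active site by serine hydrolase directed probe; inhibitors block probe labeling so polarization falls and inhibition rises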
LYPLA1 inh – LYPLA1 inhibitors, primary screen, counter-screen for PME1 inhibitor project, biochemical, fluorescence polarization, FP-Rh probe ABPP. Acyl-protein thioesterase 1 (Homo sapiens), O75608. recombinant LYPLA1. inhibition, % at 5.9 µM. 320,000 compounds, 0.16% hits. AID 2174, 2009;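 active = inhibition above the mean of all tested compounds plus 3 SD, set per campaign, cut at about 14% in these data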;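 note: inhibitors block serine hydrolase probe labeling of LYPLA1 so polarization falls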
Hits are given with their value.

Results for N#CCCN1CCN(C2=NC(=O)/C(=C\c3cccs3)S2)CC1 ?
Fam108B inh: inactive; GSTO1 inh: inactive; LYPLA2 inh: 28.7; PAD4 inh: inactive; PME-1 primary: inactive; LYPLA1 inh: inactive

How did Cc1cc(NC(=O)CSc2nc3ccccc3c(=O)n2C2CCCC2)no1 do in these assays?
Fam108B inh: inactive; GSTO1 inh: inactive; LYPLA2 inh: inactive; PAD4 inh: inactive; PME-1 primary: 26.8; LYPLA1 inh: inactive

What do the screens show for `CC[C@]12c3[nH]c4cc(-c5ccco5)ccc4c3CCN1C(=O)[C@@H](CC(=O)NCCN1CCOCC1)C[C@@H]2C(=O)N1CCN(C(=O)C2CC2)CC1`?
PAD4 inh: inactive

Results for COc1ccc2[nH]cc(C(=O)CN3CC(C)CC(C)C3)c2c1 (stereo unspecified) ?
Fam108B inh: inactive; GSTO1 inh: inactive; LYPLA2 inh: inactive; PAD4 inh: inactive; PME-1 primary: inactive; LYPLA1 inh: inactive

How did CCOc1cc(C(c2c(C)[nH][nH]c2=O)c2c(C)[nH][nH]c2=O)ccc1O do in these assays?
Fam108B inh: inactive; GSTO1 inh: 46.0; LYPLA2 inh: inactive; PAD4 inh: inactive; PME-1 primary: inactive; LYPLA1 inh: inactive

Results for COc1cc(S(=O)(=O)Nc2ccc(C)cc2)ccc1N=Cc1c(C)[nH]n(-c2ccc(C)cc2)c1=O ?
Fam108B inh: inactive; GSTO1 inh: inactive; LYPLA2 inh: inactive; PAD4 inh: inactive; PME-1 primary: inactive; LYPLA1 inh: inactive

How did N#Cc1cccc(N=Cc2c(O)ccc3ccccc23)c1 do in these assays?
Fam108B inh: inactive; GSTO1 inh: 37.9; LYPLA2 inh: inactive; PAD4 inh: inactive; PME-1 primary: inactive; LYPLA1 inh: inactive

What do the screens show for `COc1ccc2nc(NC(=O)c3ccccc3O)sc2c1`?
Fam108B inh: inactive; GSTO1 inh: inactive; LYPLA2 inh: inactive; PAD4 inh: inactive; PME-1 primary: inactive; LYPLA1 inh: inactive

Results for CCOC(=O)c1c(C)[nH]c(C2=NNC(=Nc3ccc(OCC)cc3)SC2)c1C ?
Fam108B inh: inactive; GSTO1 inh: inactive; LYPLA2 inh: inactive; PAD4 inh: inactive; PME-1 primary: 27.7; LYPLA1 inh: inactive

Results for CC(C)CC(=O)O/N=C1\C(=O)N(Cc2ccc(Cl)cc2)c2ccc([N+](=O)[O-])cc21 ?
Fam108B inh: 43.3; GSTO1 inh: 40.3; LYPLA2 inh: 43.5; PAD4 inh: inactive; PME-1 primary: 35.3; LYPLA1 inh: inactive

How did Cc1ccc(S(=O)(=O)NCC(=O)NNC(=O)c2ccccc2Cl)cc1C do in these assays?
PAD4 inh: inactive

What do the screens show for `NNc1nc2cc3c(cc2s1)OCCO3`?
Fam108B inh: inactive; GSTO1 inh: inactive; LYPLA2 inh: inactive; PAD4 inh: inactive; PME-1 primary: 39.2; LYPLA1 inh: inactive

Results for CC(C)Cc1nnc(NC(=O)C2CSC3(C)CCC(=O)N23)s1 (stereo unspecified) ?
Fam108B inh: inactive; GSTO1 inh: inactive; LYPLA2 inh: inactive; PAD4 inh: inactive; PME-1 primary: inactive; LYPLA1 inh: inactive

Results for O=C(Nc1ccccc1C(=O)NCCc1ccccc1)c1cnccn1 ?
Fam108B inh: inactive; GSTO1 inh: inactive; LYPLA2 inh: inactive; PAD4 inh: inactive; PME-1 primary: inactive; LYPLA1 inh: inactive

What do the screens show for `Brc1ccc(/C=N/Nc2nc3ccccc3o2)cc1`?
Fam108B inh: inactive; GSTO1 inh: inactive; LYPLA2 inh: inactive; PAD4 inh: inactive; PME-1 primary: 31.1; LYPLA1 inh: inactive

How did COc1ccc(Cl)cc1Nc1nc(-c2sc(NC(=O)c3ccccc3)nc2C)cs1 do in these assays?
Fam108B inh: inactive; GSTO1 inh: inactive; LYPLA2 inh: inactive; PAD4 inh: inactive; PME-1 primary: inactive; LYPLA1 inh: inactive

How did CC(=O)Oc1ccc(C(=O)OCC(=O)c2c(N)n(C)c(=O)n(C)c2=O)cc1OC(C)=O do in these assays?
Fam108B inh: inactive; GSTO1 inh: 35.3; LYPLA2 inh: inactive; PAD4 inh: inactive; PME-1 primary: inactive; LYPLA1 inh: inactive

How did COCC(C)n1c(SCc2ccc(C(=O)OC)cc2)nc2ccccc2c1=O (stereo unspecified) do in these assays?
Fam108B inh: inactive; GSTO1 inh: inactive; LYPLA2 inh: inactive; PAD4 inh: inactive; PME-1 primary: inactive; LYPLA1 inh: inactive

How did Nc1ccc(N2CCCCCC2)cc1 do in these assays?
Fam108B inh: inactive; GSTO1 inh: 77.6; LYPLA2 inh: inactive; PAD4 inh: 42.7; PME-1 primary: inactive; LYPLA1 inh: inactive

How did Cc1[nH]c2ccccc2c1/C=N/Nc1nc(Nc2ccccc2)nc(N2CCOCC2)n1 do in these assays?
Fam108B inh: inactive; GSTO1 inh: inactive; LYPLA2 inh: inactive; PAD4 inh: inactive; PME-1 primary: 38.8; LYPLA1 inh: inactive

How did CC(=O)Nc1ccc(NC(=O)Cc2ccc(-c3ccccc3)cc2)cc1 do in these assays?
Fam108B inh: inactive; GSTO1 inh: inactive; LYPLA2 inh: inactive; PAD4 inh: inactive; PME-1 primary: inactive; LYPLA1 inh: inactive

What do the screens show for `COc1ccc(/C=N/Nc2nc3ccccc3o2)cc1O`?
Fam108B inh: inactive; GSTO1 inh: inactive; LYPLA2 inh: inactive; PAD4 inh: inactive; PME-1 primary: 48.1; LYPLA1 inh: inactive

Results for COc1cc(C(=O)COC(=O)c2ccc([N+](=O)[O-])o2)cc(OC)c1OC ?
PAD4 inh: inactive

Results for O=[N+]([O-])c1cc(F)c2cccnc2c1O ?
Fam108B inh: inactive; GSTO1 inh: 58.4; LYPLA2 inh: inactive; PAD4 inh: inactive; PME-1 primary: inactive; LYPLA1 inh: inactive

How did Cc1nn(CC(=O)NCCCN2CCC(N3CCCCC3)CC2)c(=O)c2cc(-c3ccccc3)nn12 do in these assays?
Fam108B inh: inactive; GSTO1 inh: inactive; LYPLA2 inh: inactive; PAD4 inh: inactive; PME-1 primary: inactive; LYPLA1 inh: inactive

How did COc1cc(/C=N\Nc2nc3ccccc3o2)cc(OC)c1OC do in these assays?
Fam108B inh: inactive; GSTO1 inh: inactive; LYPLA2 inh: inactive; PAD4 inh: inactive; PME-1 primary: 28.8; LYPLA1 inh: inactive

Results for Cc1ccc(NC(=O)COC(=O)C2=NN(c3ccccc3)C(=O)CC2)c(Br)c1 ?
LYPLA2 inh: inactive; PAD4 inh: inactive; PME-1 primary: inactive; LYPLA1 inh: inactive

How did CNC(=O)c1c(NC(=O)c2ccc(S(=O)(=O)N3CCCC3)cc2)sc2c1CCN(C(C)C)C2 do in these assays?
Fam108B inh: inactive; GSTO1 inh: inactive; LYPLA2 inh: inactive; PAD4 inh: inactive; PME-1 primary: 33.8; LYPLA1 inh: inactive

How did Cc1nnc(NC(=O)CSc2ccc([N+](=O)[O-])cn2)s1 do in these assays?
Fam108B inh: inactive; GSTO1 inh: 37.3; LYPLA2 inh: inactive; PAD4 inh: inactive; PME-1 primary: inactive; LYPLA1 inh: inactive

What do the screens show for `Cc1cc(-c2nnc(CCC(=O)NCc3cc(F)cc(C(F)(F)F)c3)o2)no1`?
Fam108B inh: inactive; GSTO1 inh: inactive; LYPLA2 inh: inactive; PAD4 inh: inactive; PME-1 primary: inactive; LYPLA1 inh: inactive

Bioassay records from PubChem BioAssay.
